# The entries come from a sample that favours hits as a whole.
# KDM5B inhibitor – KDM5B demethylase inhibition; hit rate 2.6% among 220,000; Q9UGL1; KDM5B demethylase, FDH-coupled NADH fluorescence (FDH is formaldehyde dehydrogenase); Potency, µM (top dose mostly 57.7 µM), usual class: inhibitors; active = well fitted inhibition curve with a large enough effect; note: nearly all actives have a fitted effect of over 70% in size
#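 Coupled FDH/NAD⁺ fluorescence readout. KDM5BΔAP 200 nM final; compound titration, 10 min RT preincubation; substrate mix 12.5 µM H3K4me3, 25 µM 2-OG, 50 µM Fe(II), 100 µM ascorbate, 0.25 mM NAD⁺, 0.25 U/mL FDH; ΔRFU over 30 min.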
# Hits are given with their value; n = inactive.
SMILES,KDM5B inhibitor
CCCC(=O)Nc1nc2nc(CCC)cc(=O)n2[nH]1,n
O=C(COC(=O)C1C=CCCC1)c1cccc([N+](=O)[O-])c1 (stereo not given),n
CCOc1ccc(NC(=O)Nc2cc(C)c3nc(NC(C)=O)sc3c2)cc1,n
CCN1CCN(C(=O)c2ccc3c(c2)N(Cc2cccc(F)c2)C(=O)c2ccccc2S3)CC1,n
CCCCc1ncc(-c2c(-c3ccccc3)ncn2CC2(CO)CCC2)[nH]1,n
CCCn1nc(C(=O)N2CCN(c3ncccn3)CC2)c2ccccc2c1=O,n
Fc1ccccc1-c1nc(-c2ccc(Br)cc2)no1,n
Cc1ccc(OCCn2c(CNC(=O)c3ccco3)nc3ccccc32)cc1,n
COCCOc1ccnc(-c2noc([C@@H]3CCCN3CC(C)(C)C)n2)c1,n
Cc1ccc(NC(=O)c2ccc3c(Cl)c4c(nc3c2)CCCC4)c(Cl)c1,n
CC(C)NC(=O)N[C@H]1CCN2C(=O)c3cc(-c4ccc(F)cc4F)ccc3NC(=O)[C@H]12,n
O=C(C1CCCC1)N1CCCN(c2nc3ncccc3o2)CC1,28µM
O=S(=O)(NCc1nc2ccccc2s1)c1cccs1,n
Fc1ccc(-c2noc([C@@H]3CCCN3Cc3ccccc3)n2)nc1,n
O=C(Cc1ccsc1)N1CC(c2noc(COc3ccccc3)n2)C1,n
COc1ccc(Nc2ncc(-c3ccccc3OC)c3c2OCC3)cn1,35µM
COc1cc(OC)c(C(=O)N2CCCC[C@H](N(C)C)C2)cc1OC,n
CCC(C)NC(=O)CCc1c(C)nc2c(c(C)nn2-c2ccc(C)cc2)c1C (stereo not given),n
CC(=O)NCC(=O)N1CCCn2cc(-c3ccccc3)nc21,n
O=C(Nc1cccc2c1CCCC2)c1ccc(S(=O)(=O)NC2CC2)cc1,n
Cc1ccc(-c2nnc3ccc(NC4CCC4)nn23)nc1,n
CCN(CC)CCNC(=O)c1ccc2c(c1)N(S(C)(=O)=O)CC2,28µM
Cc1ccc(NC(=O)c2nn(Cc3ccccc3)c(=O)c3ccccc23)cc1S(=O)(=O)N(C)C,n
CO[C@@H]1C[C@H]2C(=O)Nc3ccc(-c4ccccc4F)cc3C(=O)N2C1,n
CS(=O)(=O)N1CCN(C(=O)C2CC(=O)N(c3n[nH]c4cccc(F)c34)C2)CC1 (stereo not given),n
SMILES,KDM5B inhibitor
Cc1cc(=O)n(CC(=O)Nc2ccc(C(F)(F)F)cc2)c(N2CCOCC2)n1,n
CCc1ccccc1NC(=O)c1nc2ccccc2nc1N1CCCCC1,n
COc1cccc(C(N)=O)c1OCc1ccc(C)cc1,n
O=C(c1ccc(Cl)cc1)N1CC2(CCCN2CC2CCCCC2)Cc2ccccc21 (stereo not given),56µM
Cc1cn2nc(C(=O)NCc3ccccc3C(F)(F)F)cc2c(N2CCCC2)n1,14µM
CCc1c(C)sc(NC(=O)/C=C/c2ccc(OC)cc2)c1C#N,n
O=C1CC(N2CCC(c3nc4ccccc4o3)CC2)C(=O)N1c1ccc(F)c(Cl)c1 (stereo not given),n
Cc1cc(C)c(-c2cc(C(=O)Nc3cccc(C(F)(F)F)c3)[nH]n2)c(O)c1,n
O=C(CN1CCN(c2ccc(C(F)(F)F)cn2)CC1)Nc1nc(-c2ccc(F)c(F)c2)cs1,n
COCC(=O)N1CCCC2(Cc3ccccc3NC2=O)C1 (stereo not given),n
CC(C1CC1)n1nccc1NC(=O)c1nn(C)c(=O)c2ccccc12 (stereo not given),n
O=C(COc1ccc(Cl)cc1)c1ccc(Cl)cc1Cl,n
O=C(Cn1ccc2ccc(Cl)cc21)NCC1CCC(C(=O)O)CC1 (stereo not given),n
CN1CCC(NC(=O)C(C)(C)Oc2nn(CCOc3ccccc3)c3ccccc23)CC1,n
Cc1cc(N2CCCN(c3nccc(-c4c(C)nn(C)c4C)n3)CC2)ccn1,28.2µM
Cn1ccc(NC(=O)c2cc(-c3ccccc3F)cc3c2OCCN3Cc2cccnc2)n1,28µM
Cc1cc(C)c(NC(=O)CSc2nnc3[nH]c(=O)cc(-c4ccccc4)n23)c(C)c1,n
O=C(CCc1nc2ccccc2[nH]1)N1CCC(c2noc(-c3ccccn3)n2)C1 (stereo not given),n
Cn1nc(C(=O)OCC(N)=O)c2ccccc2c1=O,n
COCC1CN(C(C)=O)CC12CCN(C(=O)c1ccccc1OC)CC2 (stereo not given),n
CCc1noc(-c2cccn3c(CNC(=O)c4ccccn4)nnc23)n1,25.1µM
Cc1ccc(CN2CCCC3(Cc4ccccc4CNC3=O)C2)cc1 (stereo not given),n
CCNC(=O)CN1CCN(c2ccnc3c(F)ccc(F)c23)CC1,n
C=CCCCCCCCCC(=O)NCc1ccco1,n
CCOc1ccc(C(C)NC(=O)Cc2cccs2)cc1OCC (stereo not given),n
SMILES,KDM5B inhibitor
COc1ccc(Nc2nc(N3CCN(Cc4ccccc4)CC3)nc3nccnc23)cc1,n
O=C1/C(=C/c2cccc(Cl)c2Cl)C(c2ccccc2)Oc2ccccc21 (stereo not given),n
CCCNC(=O)Cc1csc2nc(C)c(-c3cc(C)n(-c4ccc(C(C)C)cc4)n3)c(=O)n12,28.2µM
COCCNC(=O)c1ccc(-c2ccc(N3CCCCC3)nc2)cc1,13µM
COc1ccc(-c2nc(-c3nnn4c3COC(c3ccc(Cl)cc3)C4)no2)cc1 (stereo not given),n
Clc1cccc(N/N=C(/c2ccccc2)c2ccncc2)c1,n
Cc1ccc(-c2cn3c(n2)N(C(=O)c2nc4ncccn4n2)CCC3)cc1,n
COCc1nc(CCNC(=O)c2ccoc2)no1,n
COc1ccc(C)cc1NC(=O)CC1CCCN(c2cnn(C)c(=O)c2)C1 (stereo not given),n
CCNc1nc2c(c(=O)[nH]c(=O)n2C)n1CCOC,n
CNc1ncccc1C(=O)N1CC[C@@H](c2ccc3c(c2)OCO3)[C@H](O)C1,28µM
COc1ccccc1CNC(=O)C12CCC(=O)N1CCS2 (stereo not given),n
C[C@@H](NC(=O)N1CCOC[C@H]1c1ncc(-c2ccc(Cl)cc2)[nH]1)c1ccccc1,n
Cc1ccc(S(=O)(=O)Nc2cccn3nc(C4CCC4)nc23)cc1,n
c1ccc(-c2nnc3n2CCN(Cc2cn(-c4ccccc4)nn2)CC3)cc1,n
COc1ccc(NC(=O)Cn2c(=O)c3cccn3c3ccccc32)cc1OC,n
O=C(NCc1ccc(C(F)(F)F)cc1)C1CCN(C(=O)/C=C/c2ccccc2)CC1,n
CCn1nc(C)cc1C(=O)N1Cc2cnn(Cc3ccc(F)cc3)c2C1,n
CCCOc1nccnc1NC1CCN(C(=O)NCC)CC1,28µM
Cc1nc(NCCN2CCOC2=O)c2sccc2n1,n
Cn1c(C(=O)NC2CCN(Cc3ccccc3)CC2)cc2c1CCN(Cc1ccccc1)C2,20µM
Cc1ccc(C(=O)O/N=C2/CC3CCC2(C)C3(C)CBr)cc1 (stereo not given),n
COc1ccccc1CC(C(=O)Nc1ccccc1F)c1nn[nH]n1 (stereo not given),n
Cc1ccc(C(=O)NCc2nnc3c(-c4nc(C(C)C)no4)cccn23)cc1C,28µM
